# Assay results published in PubChem BioAssay (Tox21).
# Results filed as inconclusive are left out. Active and inactive are the calls of the source. The call rests on the fitted dose curve.
# Molecular target: Vitamin D3 receptor (Homo sapiens) (UniProt P11473)
# Assay: qHTS assay to identify small molecule agonists of the vitamin D receptor (VDR) signaling pathway (AID 743222)
# Details: HEK293T VDR-UAS-bla, beta-lactamase FRET ratio, 16 h; series mostly up to 63.5 µM; activation: at the top concentration
# Source text: National Center for Advancing Translational Sciences [NCATS]
# NIH Chemical Genomics Center [NCGC]
# U.S. Environmental Protection Agency [EPA]
# National Institutes of Environmental Health Sciences [NIEHS]
# National Toxicology Program [NTP]
# U.S. Food and Drug Administration [FDA]
# The vitamin D receptor (VDR), a member of nuclear hormone receptor superfamily, plays a critical role in calcium homeostasis and bone metabolism. It is also involved in cell differentiation and growth, and thrombogenicity.
# Tox21 Assay Protocol Summary:
# VDR-bla cells were dispensed at 2,000 cells/6 uL/well into black wall/clear-bottom 1536-well plates using a Multidrop Combi (Thermo Fisher Scientific, Waltham, MA) dispenser. After the assay plates were incubated at a 37C and 5% CO2 for 4 h, 23 nL of compounds dissolved in DMSO, positive controls or DMSO only was transferred to the assay plate by a Pintool station (Kalypsys, San Diego, CA). The plates were incubated at 37C and 5% CO2 for 16 h. After 1 uL of LiveBLAzerTM B/G FRET substrate was added using a Bioraptr Flying Reagent Dispenser (FRD) workstation (Beckman Coulter, Indianapolis, IN, USA), the plates were incubated at room temperature for 2 h, and fluorescence intensity was measured by an Envision plate reader (PerkinElmer, Shelton, CT).
# On the % scale 0 is the no-effect control and ±100 the full control effect.
# Vitamin D3 receptor (Homo sapiens), sequence (P11473 whole entry, looked up): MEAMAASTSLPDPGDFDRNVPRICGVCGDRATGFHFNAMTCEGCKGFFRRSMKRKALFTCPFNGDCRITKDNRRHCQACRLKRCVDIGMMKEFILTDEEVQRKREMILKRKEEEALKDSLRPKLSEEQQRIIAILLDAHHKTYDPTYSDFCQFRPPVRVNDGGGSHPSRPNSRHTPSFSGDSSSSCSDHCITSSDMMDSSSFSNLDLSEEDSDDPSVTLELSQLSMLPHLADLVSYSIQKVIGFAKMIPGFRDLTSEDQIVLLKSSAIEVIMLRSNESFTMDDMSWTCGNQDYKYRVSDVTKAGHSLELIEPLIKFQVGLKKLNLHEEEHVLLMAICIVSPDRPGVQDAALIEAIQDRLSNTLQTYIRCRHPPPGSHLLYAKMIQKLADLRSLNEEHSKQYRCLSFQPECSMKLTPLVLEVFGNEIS
row,SMILES,activation
1,CCOP(=S)(OCC)SCCl,-0.0158% (inactive)
2,N#CC(Br)(Br)C(N)=O,-0.621% (inactive)
3,Oc1ccc2c3c1O[C@H]1[C@@H](O)C=C[C@H]4[C@@H](C2)NCC[C@@]341,4.15% [at 81.1 µM] (inactive)
4,CCNP(=S)(OC)O/C(C)=C/C(=O)OC(C)C (stereo not given),-1.56% (inactive)
5,CC(Cc1ccccc1)NCCn1cnc2c1c(=O)n(C)c(=O)n2C (stereo not given),-0.209% [at 81.1 µM] (inactive)
6,CS(=O)(=O)Cl,0.973% [at 81.1 µM] (inactive)
7,CC#Cc1cc(C)nc(Nc2ccccc2)n1,1.27% (inactive)
8,O=C(O)C(F)(F)C(F)(F)C(F)(F)C(F)(F)C(F)(F)C(F)(F)F,4.49% (inactive)
9,CCNc1nc(NCC)nc(SC)n1,-8.83% (inactive)
10,O=P(O)(O)CN(CP(=O)(O)O)CP(=O)(O)O,-6.2% [at 29.5 µM] (inactive)
11,[P]#[In],0.433% (inactive)
12,CC(=NC#N)N(C)Cc1ccc(Cl)nc1,4.25% (inactive)
13,CN(C)CCN(C)C,7.81% (inactive)
14,CCOC(=O)CCl,5.73% (inactive)
15,CC(C)(C)C(=O)C(Cl)Cl,4.99% (inactive)
16,CCN(CC)C1CCCCC1,-1.33% (inactive)
17,O=C(O)CBr,4.61% (inactive)
18,CC(C)[C@]12CC(=O)[C@H](C)[C@H]1C2,8.73% (inactive)
19,ClCOCCl,0.833% [at 81.1 µM] (inactive)
20,O=C(Cl)c1ccccc1,0.978% [at 81.1 µM] (inactive)

row,SMILES,activation
1,NCCOS(=O)(=O)O,4.34% (inactive)
2,O=C(CCl)NCO,-8.07% (inactive)
3,CCN(CCO)CCO,3.47% (inactive)
4,CC(C)(O)C(Cl)(Cl)Cl,-5.85% (inactive)
5,C=C(C)[C@H]1CN[C@H](C(=O)O)[C@H]1CC(=O)O,0.0575% (inactive)
6,CC[C@@H](CO)NC(=O)[C@@H]1C=C2c3cccc4c3c(cn4C)C[C@H]2N(C)C1,6.22% (inactive)
7,CCN[C@@H](C)Cc1ccccc1,-1.11% [at 81.1 µM] (inactive)
8,C[C@H](CN1CCOCC1)C(C(=O)N1CCCC1)(c1ccccc1)c1ccccc1,-0.711% [at 81.1 µM] (inactive)
9,CCC(CC)(CNC(=O)CCCO)c1cccc(OC)c1,-0.661% (inactive)
10,Clc1nc(Cl)nc(Nc2ccccc2Cl)n1,-0.82% (inactive)
11,CCCCCCCCBr,0.966% (inactive)
12,O=C(O)c1c(Cl)ccc2cc(Cl)cnc12,0.846% (inactive)
13,CCCCS(=O)(=O)Cl,4.34% (inactive)
14,C/C(=N\NC(=O)Nc1cc(F)cc(F)c1)c1ncccc1C(=O)O,1.25% (inactive)
15,CC(Cl)(Cl)Cl,6.12% (inactive)
16,CC(O)CCl (stereo not given),-5.11% (inactive)
17,Cl/C=C/CCl,0.199% [at 81.1 µM] (inactive)
18,CCCCCCC1CCOC1=O (stereo not given),8.13% (inactive)
19,Cn1c(N)nc2c3cccnc3ccc21,0.747% (inactive)
20,Cc1ccc2cc(C)ccc2c1,-2.61% (inactive)
